D1 antagonist = blocks dopamine activation of the human D1 receptor; P21728; HEK293 TREx D1 cells, calcium flux, dopamine EC80; hits give low values; activity change, negative = inhibition, % at 10 µM; 360,000 compounds, 3.2% hits; in the data active = activity change below about -30%
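Compound effects on dopamine-evoked calcium signalling were measured in tetracycline-induced HEK293 Trex D1 cells. Dopamine at EC80 followed a 180 s compound pre-read, and fluorescence was tracked kinetically for 180 s more.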
D1 agonist = human D1 receptor agonism; activation, % at 2 µM; P21728; HEK293 T-REx D1 cells, calcium flux, agonist mode; AID 504660; 360,000 compounds, 1% hits
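Inducible HEK293 T-REx D1 cells, force-coupled to calcium signalling, were plated at 4000 cells/well with tetracycline and held overnight at 30 C. After no-wash calcium dye loading, compound-evoked calcium rise over 180 s flagged agonists.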
TRHR PAM = allosteric enhancers of human TRH receptor; P34981; TRHR cells, fluo-8 calcium fluorescence, EC20 TRH enhancement; enhancement, % at 2 µM; 360,000 compounds, 0.66% hits; in the data active = enhancement above about 30%
Target sequence (P34981 whole entry, looked up): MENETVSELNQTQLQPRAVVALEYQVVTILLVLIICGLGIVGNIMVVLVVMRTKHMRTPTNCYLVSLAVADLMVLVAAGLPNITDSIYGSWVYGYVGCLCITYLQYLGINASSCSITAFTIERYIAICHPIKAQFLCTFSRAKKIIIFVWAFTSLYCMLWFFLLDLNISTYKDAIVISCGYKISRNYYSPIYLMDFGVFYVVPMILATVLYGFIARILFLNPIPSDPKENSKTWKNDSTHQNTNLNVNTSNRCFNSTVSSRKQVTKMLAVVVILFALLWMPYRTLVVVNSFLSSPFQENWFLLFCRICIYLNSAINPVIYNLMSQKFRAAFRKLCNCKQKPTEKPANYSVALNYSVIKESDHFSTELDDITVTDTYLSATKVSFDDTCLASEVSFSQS
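Enhancer read-out: after compound pinning and an initial kinetic agonist-mode read, an EC20 of TRH (10 nM final) was injected and fluo-8 calcium signal (Ex 480/Em 530) followed at 1 s/cycle for 100 cycles in TRHR-expressing cells.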
TRHR agonist = TRH receptor (human) agonism | TRHR cells, calcium flux fluo-8, FDSS agonist mode | activation, % at 2 µM | P34981 | 360,000 compounds, 0.18% hits
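Agonist-mode FDSS calcium read (Ex 480/Em 530, 1 s cycles) in 1536-well TRHR cells with fluo-8 dye, after 10-cycle baseline and 23 nL compound addition; TRH at EC20 (10 nM final) added afterwards for the enhancer phase.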
D1 potentiator = human D1 dopamine receptor positive modulation; P21728; HEK293 TREx D1 cells, calcium flux, dopamine EC20 potentiation; potentiation, % at 10 µM; 360,000 compounds, 0.036% hits; in the data active = potentiation above about 30%
Of the large screens only hits and unclear results are named; the others gave an inactive call. Hits are enriched below; roughly 4.6% of the tested compounds scored in any of these assays. Rule as the data show it, unless noted: active = activation above about 30%; inactive = the rest.

CCc1ccc(NC(=O)CSC2=C(C#N)C(c3ccco3)C3=C(CCCC3=O)N2)cc1 (stereo unspecified)	D1 antagonist -61
CCOc1ccc(NC(=O)CN2CCN(CC(=O)Nc3ccc(N(CC)CC)cc3)CC2)cc1	none
Cc1ccc2oc(-c3cc(NC(=O)c4ccco4)ccc3Cl)nc2c1	D1 antagonist -39
O=C(Cn1cc(CNCc2ccccc2)nn1)Nc1cc(C(F)(F)F)ccc1Cl	none
CN1CCN(c2nc(-c3ccco3)cc(C(F)(F)F)n2)CC1	D1 antagonist -68
CCOC(=O)c1ccc(NC(=O)c2n[nH]c(=O)c3ccccc23)cc1	none
CCN(CC)S(=O)(=O)c1ccc(N2CCN(S(=O)(=O)c3ccccc3C#N)CC2)nc1	D1 antagonist -83.2
O=C1Nc2ccccc2C1(c1ccccc1)c1ccccc1	D1 agonist 33.0
CCCOc1ccccc1OCC(=O)Nc1cc(Cl)ccc1-n1cncn1	D1 antagonist -71
Cc1oc(-c2ccc(C(=O)NCCc3ccc(Cl)cc3)cc2)nc1CSc1ccccc1	D1 agonist 32
O=C(CCCn1c(SCC(=O)Nc2ccccc2Cl)nc2ccccc2c1=O)NCC1CCCO1 (stereo unspecified)	D1 antagonist -33
Cc1ccc(Sc2ccc(N3CCCC(C(=O)Nc4ccc(F)cc4F)C3)nn2)cc1 (stereo unspecified)	none
CCN(C(=O)c1cn(CC(C)C)c(=O)c2cc(OC)c(OC)cc12)c1cc(OC)ccc1OC	none
O=C(CNC(=O)c1ccc([N+](=O)[O-])cc1)OC(C(=O)Nc1cc(C(F)(F)F)ccc1Cl)c1ccccc1 (stereo unspecified)	none
CS(=O)(=O)N(CC(=O)N1CCCC1)c1cc(Cl)c(Cl)cc1Cl	D1 agonist 39
Cc1ccc(C(=O)NCCNS(=O)(=O)c2ccccc2)cn1	TRHR PAM 39.3
Cc1ccccc1NC(=O)c1cccc(S(=O)(=O)Nc2cccc(C(=O)O)c2)c1	D1 antagonist -31
Cc1cccc(C)c1N1CCN(C(=O)Nc2ccc3c(c2)OCCO3)CC1	D1 antagonist -34
c1ccc(-c2ccccc2OCCCCN2CCCCC2)cc1	none
CCOc1ccc(N2C(=O)/C(=C/c3cccs3)N(C)C2=S)cc1	D1 antagonist -37
COc1cc(C(=O)NCCCc2nc3ccccc3n2CC(C)C)cc(OC)c1OC	none
CCOc1ccc(-n2c(SCC(N)=O)nc3sc4c(c3c2=O)CCN(C)C4)cc1	none
O=C(Nc1cc(C(F)(F)F)ccc1Cl)[C@H](O)CCc1ccccc1	none
O=C(COC(=O)c1cc([N+](=O)[O-])ccc1N1CCOCC1)Nc1ccccc1OC(F)F	D1 antagonist -31
CC(C)N(C(=O)c1nn(C)c2c1CSc1ccccc1-2)C1CCCCC1	none
Cn1c(=O)c2sccc2n2c(CCC(=O)Nc3ccc(F)cc3)nnc12	none
COc1ccc(CC(=O)OCC(=O)N2CCCc3ccccc32)cc1	D1 antagonist -41
O=C(c1ccc2c(c1)N(Cc1cccc(Cl)c1)C(=O)c1ccccc1S2(=O)=O)N1CCC(Cc2ccccc2)CC1	D1 antagonist -34
CCCC1=NN2C(=N)/C(=C\c3cc(C)n(Cc4ccccc4)c3C)C(=O)N=C2S1	D1 antagonist -36.7, D1 agonist 149.9
C[C@@H](C(=O)Nc1ccc2ccccc2c1)[C@@H]1C[C@@]1(C)[C@@H](NC(=O)c1cnccn1)c1ccccc1	D1 antagonist -30
CCN(CC)S(=O)(=O)c1ccc2c(c1)N(CC(=O)N(C)Cc1ccccc1)C(=O)CO2	none
O=C(CSc1nc2ccc(NC(=O)CSc3nnnn3-c3ccccc3)cc2s1)Nc1ccccc1	none
CNC(=S)N/N=C(\C)c1ccc(Cl)c(Cl)c1	none
CCNS(=O)(=O)c1ccc(NC(=O)Nc2cc(C)ccc2OC)cc1	D1 antagonist -37
COc1ccc(CNC(=O)c2cccnc2Sc2ccc(Cl)cc2)cc1	none
Cc1cccc(Nc2ncnc(N)n2)c1	D1 antagonist -33
COc1ccc(C2C(C(=O)c3cccs3)=C(O)C(=O)N2c2nncs2)cc1 (stereo unspecified)	D1 agonist 67.4, TRHR agonist 36.2
COc1cccc(OCc2ccc(Cl)cc2)c1C#N	D1 antagonist -51
NC1=NC[C@H](Cc2ccccc2)N1CCc1cccc(F)c1	D1 antagonist -37
COC(=O)[C@@H](NC(=O)Nc1ccc(OC(F)(F)F)cc1)C(C)C	D1 antagonist -42
CCN(CC)c1ccc(S(=O)(=O)Nc2cc(Cl)ccc2Cl)cc1NC(=S)NC(=O)C1CCCC1	D1 antagonist -32
CCN1C(=O)c2ccccc2Sc2ccc(C(=O)NCCCN3CCOCC3)cc21	TRHR PAM 32
Cc1ccc(S(=O)(=O)N2CCC(=O)N(C(COC(=O)Nc3ccccc3)Cc3ccccc3)CC2)cc1 (stereo unspecified)	none
CCOc1ccc(OCC)c(NS(=O)(=O)c2c(C(=O)N3CCCCCC3)c(C)n(C)c2C)c1	none
CN(Cc1ccccc1)c1nc2c(S(=O)(=O)c3cccc(Cl)c3)nnn2c2ccsc12	D1 antagonist -32
Cc1oc2cc(O)ccc2c(=O)c1Oc1ccc2ccccc2c1	D1 antagonist -37.0
Cc1cc(C)n2nc(SCN3C(=O)c4ccccc4C3=O)nc2n1	D1 antagonist -33
c1coc(-c2nc3cc4ccccc4cc3nc2-c2ccco2)c1	none
COc1ccc(OC)c(C(=O)NC(CC(N)=O)c2ccc(NCc3ccc(F)c(F)c3)c([N+](=O)[O-])c2)c1 (stereo unspecified)	TRHR PAM 36
COc1cc(C)c(S(=O)(=O)n2ccc(C)n2)cc1C	D1 antagonist -32
CCOC(=O)c1ccc(NC(=O)c2cnc3c(-c4ccc(F)cc4)c(C)nn3c2C)cc1	D1 antagonist -39.7
O=C(O)[C@@H]1CSC2(CCSC2)N1 (stereo partly specified)	none
CCOc1ccccc1N1CCN(S(=O)(=O)CC)CC1	none
COc1ccc(NS(=O)(=O)c2c(C)[nH]c(C)c2C(=O)N2CCCCC2)cc1Cl	none
Cc1nc(C(C)NC(=O)CCc2nnc(-c3ccsc3)o2)cs1 (stereo unspecified)	none
COc1ccc2oc(=O)c(C(=O)N3CCN(C(=O)c4ccccc4)CC3)cc2c1	none
O=C(O)CCCN1C(=O)/C(=C/c2cn(-c3ccccc3)nc2-c2cccs2)SC1=S	D1 antagonist -37, D1 agonist 51
c1ccc(CCNCCOc2ccccc2)cc1	D1 antagonist -53
O=C1CCCN1CCCNc1ncnc2c1[nH]c1ccc(Cl)cc12	D1 antagonist -88
COc1ccc(-c2cc(C(=O)NCCc3ccccc3)c3cc(C(C)C)ccc3n2)cc1	none
COc1ccc(-c2nc3cc(C)ccn3c2NCc2ccc3c(c2)OCO3)cc1	D1 antagonist -31
CCOc1ccccc1C1CC(=O)NC(SCC)=C1C#N (stereo unspecified)	TRHR PAM 34
